Many of the other results were omitted from the sample, so hits are more common in it than they were.
KDM5B inhibitor: Primary screen for KDM5B Histone Demethylases FDH-coupled qHTS; Lysine-specific demethylase 5B (Homo sapiens), Q9UGL1; KDM5B demethylase, FDH-coupled NADH fluorescence (FDH is formaldehyde dehydrogenase); Potency, µM (titrated, usually from 57.7 µM), hits mostly inhibitors; 2.6% of 220,000 active; AID 1347165, 2019; active means well fitted inhibition curve with a large enough effect; further: 0% is about no effect; nearly all actives have a fitted effect of over 70% in size
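qHTS format, multiple compound concentrations. Buffer 50 mM HEPES pH 7.5/0.01% Tween-20; 200 nM KDM5BΔAP final; 10 min compound preincubation; substrate-mix levels 12.5 µM peptide, 25 µM α-KG, 0.25 mM NAD⁺; 30 min RT; ΔRFU.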
An asterisk follows results filed as active; i = inactive; [ ] = remark or other dose. Potency means the concentration at half of the fitted maximal effect.

SMILES | KDM5B inhibitor
CC(C)(C)OC(=O)N1CC(NCc2cccc(F)c2)C1 | i
COCC(=O)Nc1nc2c(s1)C[C@@H]1[C@](C)(CO)[C@H](O)CC[C@@]1(C)[C@@H]2CC(=O)NC(C)C | i
Cc1ccccc1NC(=O)c1sc2c(c1C)C(c1ccncc1)CC(=O)N2 (stereo not given) | i
Cc1nc2c(s1)C[C@@H]1[C@](C)(CO)[C@H](O)CC[C@@]1(C)[C@@H]2CC(=O)NCc1cccnc1 | i
CNC(=O)c1cccc(-c2cnc(Nc3ccncc3)c3c2CCO3)c1 | i
N#CCc1ccc(OCc2ccc(C#N)cc2)cc1 | i
O=c1[nH]c(N2CCOCC2)nc2c1CCN(Cc1ccccc1F)CC2 | i
COc1ccc(/C=C/C(=O)N2CC(C)CC(C)C2)cc1 (stereo not given) | i
Cc1cc2c(=O)n(C)c(SCC(=O)Nc3cccc(O)c3)nc2s1 | i
O=C1COc2ccc(-c3csc(NC4CCCCC4)n3)cc2N1 | i
CCNC(=O)C1C(c2cccc(NC(=O)c3ccc(C)cc3)c2)OC(=O)N1Cc1ccc(F)cc1 (stereo not given) | i
O=C(NC(c1ccccc1)C1CC1)C1CCCO1 (stereo not given) | i
O=C(CN1Cc2nc(-c3cc4ccccc4o3)ccc2OCC1=O)N1CCCC1 | 28µM*
COc1ccc(CC(=O)NCc2nnc3ccccn23)cc1 | i
Cc1onc(-c2ccccc2Cl)c1C(=O)Nc1ccccc1NC(=O)c1ccccc1 | i
CC(=O)Nc1cccc(C(=O)NCCn2ccn3nc(-c4ccc(C)cc4C)cc3c2=O)c1 | i
O=C(NCc1cccs1)c1ccc(CSc2nc3ccncc3n2Cc2ccccc2)cc1 | i
CCOC(=O)C1CCN(c2cc3c(cc2NC(=O)c2ccc(OC)c(OC)c2)n(C)c(=O)n3C)CC1 | i
CCOC(=O)c1cnn(-c2ncnc3sc4c(c23)CCC(C)C4)c1N (stereo not given) | i
Cc1cc(NC(=O)CN2CCN(c3nccs3)CC2)on1 | i
COCCN1CCCCCC(O)c2cc(C(=O)NC3CCC3)ccc21 (stereo not given) | 32µM*
Cc1cc(NC(=O)CSc2nc(-c3ccccc3C)nc3c2c(=O)n(C)c(=O)n3C)no1 | i
O=C(c1ccc2ncsc2c1)N1CCN(c2nc3ccc(F)cc3s2)CC1 | i
COc1ccc(-c2cc(-c3ccncc3)c3cncn3c2)cc1OC | i
CC(C)(C)OC(=O)N/N=C/c1ccc(Cl)cc1Cl | i
SMILES | KDM5B inhibitor
O=C(c1cccs1)N1N=C(c2ccc(Cl)cc2)CC1c1ccc2nccnc2c1 (stereo not given) | i
CC(C)Cn1c(=O)c2ccccc2n2c(CCC(=O)N3CCN(c4ccccc4F)CC3)nnc12 | i
Cc1noc2c(N(C)C)cc(-c3ccccc3)nc12 | i
Cc1ccsc1C(=O)Nc1ccc2c(N3CCCCC3)ncnc2c1 | i
Cc1c(CC(=O)NCCc2ccccc2F)c(=O)oc2cc(O)ccc12 | i
COc1ccc(OC)c(NC(=O)Cn2nc3ccc(SC4CCCCC4)nn3c2=O)c1 | i
CCCOc1nccnc1NC1CCN(S(=O)(=O)CC)CC1 | 28µM*
COc1ccc(CCNC(=O)c2c(C)noc2-c2ccccc2OC)cc1OC | i
CCOc1cc(/C=C2/NC(=O)NC2=O)cc(I)c1OCc1ccc(C(=O)O)cc1 | i
Cc1nccn1CCCC(=O)N[C@@H]1CCOC[C@H]1OCC(=O)O | i
COc1cc(OC)cc(-c2onc(C)c2C(=O)NCc2ccccc2C)c1 | i
COc1ccc2nc(NC(=O)CSc3ncccn3)sc2c1 | i
CCCn1nc(C(=O)NCCC(=O)N2CCCC2)c2ccccc2c1=O | i
O=c1[nH]c2cc3c(cc2c(=O)n1CCc1nc(-c2cccc(C(F)(F)F)c2)no1)OCO3 | i
Cc1nn2c(c1-c1ccccc1C(C)C)N([S+](=O)([O-])c1ccc(C(C)C)cc1)CCC2 | i
CCC(C(=O)N1CCN(Cc2ccc(C)c(C)c2)C(=O)C1)n1cccn1 (stereo not given) | i
O=C(NCCc1noc(-c2ccncc2)n1)C1CC1 | i
CC(=O)c1cccc(NC(=O)Nc2cc3c(cc2N2CCCC2)n(C)c(=O)n3C)c1 | i
Clc1ccc(CSc2nc3ncccc3[nH]2)cc1Cl | i
CCn1c(CNC(C)c2ccc(F)c(F)c2)nc2cc(S(=O)(=O)N(C)C)ccc21 (stereo not given) | i
Fc1ccc2nc([C@H]3CCN(Cc4cccs4)C3)[nH]c2c1 | i
COc1ccc(-c2cnc3[nH]cc(CC(=O)N4CCNC(=O)C4)c3c2)cc1 | 35µM*
CCCn1c(SCc2nc3ccccc3o2)nc2ccccc2c1=O | i
CCCCC(=O)Nc1c(S(=O)(=O)c2ccccc2)c(C)c(C)n1CCOC | i
COc1ccc(NC(C)=O)cc1NC(=O)CCc1c[nH]c2ccccc12 | i
SMILES | KDM5B inhibitor
Cc1cccc(NC(=O)N2CCC(Oc3ncccc3C(=O)N3CCOCC3)C2)c1C (stereo not given) | i
CCN1CCN(C(=O)c2ccc(-c3nnc4ccc(NC(=O)C5CCC5)cn34)cc2)CC1 | 20µM*
O=C(c1nc(-c2cccnc2)c2ccccn12)N1CCOCC1 | 112µM*
Cc1ccc(CCNc2ncncc2-c2nc(-c3ccccc3)no2)cc1 | 32µM*
O=C(Cc1ccc(F)cc1)N1CCCN(c2nc3ncccc3o2)CC1 | i
O=C1COCCN1c1cc(-c2cccc(F)c2)cn2cncc12 | 35µM*
COc1ccccc1C(=O)NCC(=O)N/N=C/c1ccc2c(c1)OCO2 | i
COCC(=O)N1CCc2nc(-c3ccccc3)nc(-c3ccc(OC)cc3)c2C1 | 22µM*
O=C(c1cccnc1)N1CCCC2(C1)C(=NC1CCCC1)NC(=O)N2c1cc(F)cc(F)c1 (stereo not given) | i
CCC(CC)CN1CC2(CCN(C(=O)CCc3cc(=O)[nH]o3)CC2)OC1=O | i
COc1nc(-c2ccc(OC)c3ncccc23)ncc1F | 32µM*
Cc1cc(C)c(CNC(=O)c2cc(-c3ccccc3C)cc3c2OCCN3C)c(=O)[nH]1 | 40µM*
O=C(NCC1CC1)c1cc2n(n1)CC(c1ccc(Cl)cc1)OC2 (stereo not given) | i
CCOCC(=O)N1CCc2n[nH]c(=O)n2CC1 | i
O=C(O)c1ccc(Br)cc1 | i
COc1cccc(-c2nc(-c3c(C)noc3C)cc3c2cc(C)n3CCN(C)C)c1OC | 40µM*
COc1cccc(-c2nnnn2[C@H]2CO[C@H]3[C@@H]2OC[C@@H]3NS(=O)(=O)c2cccs2)c1 | i
CN(CC(=O)NCCc1ccc(S(N)(=O)=O)cc1)S(=O)(=O)/C=C/c1ccccc1 | i
c1ccc(CN2CCC[C@H]2c2nc(-c3ccnc(N4CCOCC4)c3)no2)cc1 | 35µM*
CC(C)(C)C(=O)Oc1ccc2c(c1)O/C(=C\c1cccnc1)C2=O | i
